We go through 15 compounds from PubChem BioAssay (EPA / NIEHS).

Each structure is given as a SMILES string. Calls of active or inactive are those of the source. The calls were made as follows: active = hit-call score of the fitted dose curve at least 0.9, where 1 is the maximum; inactive = score below 0.9.

Experiment [1] can be described thus: APR_HepG2_CellLoss_24hr: Apredica 24-hour HepG2 Assay for Cell Loss (AID 2282908).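 As to AC50: fit in both directions so a hit may be cell loss or gain.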 To be noted: high-content imaging. The method in brief:
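Cell number is quantified by fluorescence imaging of Hoechst 33342-stained nuclei following dosing at 0.39–200 uM in 0.5% DMSO. Curves are fitted in both directions from the DMSO baseline.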

The nature of experiment [2]: APR_HepG2_MitoticArrest_24hr: Apredica 24-hour HepG2 Assay for Mitotic Arrest (AID 2282910). To be noted: high-content imaging, actives raise or lower the signal. The method in brief:
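HepG2 human liver cells were exposed to compounds at 0.39–200 uM (10 concentrations, duplicate) in 0.5% v/v DMSO for 24 hr, then fixed and immunostained for phospho-histone H3 with Hoechst 33342. Mitotic arrest came from HCS fluorescent imaging, fitted bidirectionally against DMSO.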

Experiment [3] is described as follows: APR_HepG2_MitoMembPot_24hr: Apredica 24-hour HepG2 Assay for Mitochondrial Membrane Potential (AID 2282911). The settings on record: imaging, actives raise or lower the signal. An outline of the steps: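 HepG2, 24 hr dosing, 10 concentrations 0.39–200 uM, 0.5% DMSO final. Live-cell MitoTracker Red CMXRos 250 nM 30 min, then 3.7% formaldehyde fix. HCS fluorescence imaging, 20x; bidirectional fit vs DMSO baseline.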

Experiment [4] can be described thus: APR_HepG2_MitoMass_24hr: Apredica 24-hour HepG2 Assay for Mitochondrial Mass (AID 2282912). To be noted: high-content imaging, actives raise or lower the signal. The method in brief: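 The liver line HepG2 was dosed in duplicate across a 0.39–200 uM series, with final DMSO held at 0.5% v/v, and harvested at 24 hr. High-content imaging measured mitochondrial dye staining.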

A short description of experiment [5]: APR_HepG2_p53Act_24hr: Apredica 24-hour HepG2 Assay for p53 Activation (AID 2282913).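 Also: p53 protein immunofluorescence averaged per cell in HepG2 with Hoechst nuclei.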 To be noted: high-content imaging, actives raise or lower the signal. The method in brief: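 Read-out: Cy5 immunofluorescence for p53 in fixed, permeabilized HepG2, imaged by HCS with Hoechst-defined nuclei. Dosing was 24 hr at 0.39–200 uM in 0.5% DMSO. Curves were fitted bidirectionally relative to DMSO.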

The nature of experiment [6]: APR_HepG2_CellLoss_72hr: Apredica 72-hour HepG2 Assay for Cell Loss (AID 2282915). The settings on record: high-content imaging. An outline of the steps:
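HepG2 cells were exposed for 72 hr to compounds at 0.39–200 uM (ten concentrations, duplicate) in 0.5% v/v final DMSO. Nuclei were stained with Hoechst 33342 after 3.7% formaldehyde fixation, imaged at 20x, and counted; fits bidirectional versus DMSO.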

A short description of experiment [7]: APR_HepG2_CellCycleArrest_24hr: Apredica 24-hour HepG2 Assay for Cell Cycle Arrest (AID 2282905).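 Also: cell cycle arrest scored as ratio of 2N to 4N nuclear DNA content.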 To be noted: imaging, actives raise or lower the signal. An outline of the steps: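 Cell cycle arrest is scored from nuclear DNA content measured by high-content imaging of Hoechst 33342-stained HepG2 cells following 24-hour treatment at ten concentrations up to 200 uM, with DMSO as baseline.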

A short description of experiment [8]: APR_HepG2_NuclearSize_24hr: Apredica 24-hour HepG2 Assay for Nuclear Size (AID 2282907). The settings on record: high-content imaging, actives raise or lower the signal. An outline of the steps: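 Compounds in DMSO (final 0.5%) were added to human HepG2 hepatoma cells at ten concentrations up to 200 uM for 24 hr. Fixed nuclei were stained with Hoechst 33342, and nuclear diameter was quantified from automated images.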

Experiment [9] can be described thus: APR_HepG2_MicrotubuleCSK_24hr: Apredica 24-hour HepG2 Assay for Microtubule CSK Stabilty (AID 2282909). To be noted: HepG2 microtubule cytoskeleton imaging, actives raise or lower the signal. An outline of the steps: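 Steps: dose HepG2 for 24 h (0.39–200 uM, 0.5% DMSO); fix 30 min in 3.7% formaldehyde at room temperature; permeabilize; stain alpha-tubulin 60 min; image microtubule cytoskeleton at 20x. Signal change fitted in both directions relative to DMSO.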

Experiment [10] can be described thus: APR_HepG2_CellCycleArrest_72hr: Apredica 72-hour HepG2 Assay for Cell Cycle Arrest (AID 2282914). To be noted: high-content imaging, actives raise or lower the signal. An outline of the steps:
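HepG2, 72 hr exposure, 10-point 0.39–200 uM, duplicate, 0.5% DMSO final. Fix 3.7% formaldehyde 30 min RT, Triton X-100 0.5%, Hoechst 33342 2 ug/mL. ArrayScan 20x, six fields/well; DNA content per nucleus; bidirectional fit vs DMSO.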

What is called AC50 is the concentration at which the activity in the assay is half-maximal.

For `O=C(CCCN1CCC(O)(c2ccc(Cl)cc2)CC1)c1ccc(F)cc1`, the AC50 in experiment [1] was 87.4 µM (active); in experiment [2] it was 34.5 µM (active); in experiment [4], 46 µM (active); in experiment [5] it was 98.3 µM (active); in experiment [6] it was 34.7 µM (active). Further, in experiment [3], the call was inactive.
For the compound `CN(Cc1cnc2nc(N)nc(N)c2n1)c1ccc(C(=O)N[C@@H](CCC(=O)O)C(=O)O)cc1`, the compound was called inactive in experiment [7], in experiment [8], in experiment [1], in experiment [9], in experiment [2] and in experiment [3]. Moreover, the call in [4], in experiment [10] and in experiment [6] was inactive.
Consider `O=C1NS(=O)(=O)c2ccccc21`, for which the result in [7], in [8], in [1], in experiment [9], in experiment [2] and in [3] was inactive. Further, the outcome in experiment [4], in experiment [10] and in experiment [6] was inactive.
For `N=C(N)c1ccc(OCCCCCOc2ccc(C(=N)N)cc2)cc1`, the compound was called inactive in experiment [7], in [8] and in [3]. Moreover, the AC50 in experiment [1] was 9.33 µM (active); in experiment [9] it was 32.6 µM (active); in experiment [2] it was 30 µM (active); in [4], 30 µM (active); in experiment [10], 4.81 µM (active); in [6] it was 24.2 µM (active).
`CCCCCCCCCCCCCCC`: the call in experiment [7], in experiment [8], in experiment [1], in experiment [9], in experiment [2] and in experiment [3] was inactive. Besides, the call in experiment [4], in experiment [10] and in experiment [6] was inactive.
In the case of `CCCCC(CC)C(=O)O` (stereo not given), the result in experiment [7], in experiment [8], in experiment [1], in [9], in experiment [2] and in experiment [3] was inactive. Further, the outcome in [4], in experiment [10] and in experiment [6] was inactive.
For the compound `O=C(c1ccccc1)c1ccccc1`, the compound was classed as inactive in experiment [1], in experiment [2], in experiment [3], in experiment [4], in experiment [5] and in experiment [6].
Consider `Cc1[nH]nc2c1N=C(c1ccccc1Cl)c1cc([N+](=O)[O-])ccc1N2`, for which the AC50 in experiment [7] is 0.364 µM (active); in experiment [8] it was 0.512 µM (active); in [1], 0.0391 µM (active); in experiment [3], 100 µM (active); in experiment [4], 1.09 µM (active); in experiment [10], 0.279 µM (active). Also, the AC50 in [6] was 1.49 µM (active). Moreover, the result in [9] and in experiment [2] was inactive.
Take `CC(=O)Nc1ccc(O)cc1`: the call in experiment [1], in experiment [2], in [3], in experiment [4] and in experiment [6] was inactive.
On to `CN(C)CCOC(c1ccccc1)c1ccccc1`, for which the call in experiment [1], in [2], in [3] and in experiment [4] was inactive. Also, in [6], the AC50 was 90.8 µM (active).
In the case of `CS(=O)(=O)c1ccc([C@@H](CC2CCCC2)C(=O)Nc2cnccn2)cc1Cl`, the call in [1], in experiment [2], in experiment [3], in experiment [4], in experiment [5] and in experiment [6] was inactive.
As for `OCC(CO)(CBr)CBr`, the outcome in experiment [7], in experiment [8], in experiment [1], in [9], in experiment [2] and in [3] was inactive. The result in experiment [4], in experiment [10] and in experiment [6] was inactive.
For the compound `CCCCC=O`, the compound was called inactive in experiment [7], in experiment [8], in [1], in experiment [9], in experiment [2] and in [3]. Besides, the result in experiment [4], in experiment [10] and in [6] was inactive.
`CCCCc1oc2ccccc2c1C(=O)c1cc(I)c(OCCN(CC)CC)c(I)c1`: the AC50 in experiment [1] was 43.8 µM (active); in experiment [2], 15.7 µM (active); in experiment [4], 20.7 µM (active); in experiment [5], 33.5 µM (active); in experiment [6], 17.2 µM (active). Besides, the call in experiment [3] was inactive.
As to `CCCCCCCCCCCCOS(=O)(=O)O`, the result in [7], in experiment [8], in [1], in experiment [9], in [2] and in experiment [3] was inactive. Moreover, the result in experiment [4], in [10] and in [6] was inactive.
